Experimental data: the supplement of paper PMC10849652
Targets with a hit are over-represented here; the source holds about 8,800 in all. About 0.5% of all pairs of compound and target were hits.

Compound: CNC(=O)C1=CC=CC=C1NC2=NC(=NC=C2Cl)NC3=C(C=C(C=C3)N4CCOCC4)OC
Test: log2 fold change, soluble protein after heating vs DMSO (PISA); higher = thermal stabilisation; K562 lysate, 10 uM; active = over 0.2 and 3.5 SD of the protein, either way, in both replicates (recomputed)
How it was run: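 K562 pellets were dounce-homogenised in PBS pH 7.4 containing 1 mM MgCl2, and the crude extract, at 1 mg/mL protein, was exposed to 10 μM compound for 30 min. Aliquots were heated for 3 min across 48°C-58°C, pooled, brought to 0.5% NP-40 at 4°C and spun at 21,000xg for 90 min, with the supernatant taken as soluble protein. TMTpro 16plex LC-MS/MS with equalised channel sums quantified that protein. Values are log-two fold changes in thermal stability relative to solvent controls, taken from duplicates.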

Sequence of UniProt Q8TB52 (Q8TB52 whole entry, looked up): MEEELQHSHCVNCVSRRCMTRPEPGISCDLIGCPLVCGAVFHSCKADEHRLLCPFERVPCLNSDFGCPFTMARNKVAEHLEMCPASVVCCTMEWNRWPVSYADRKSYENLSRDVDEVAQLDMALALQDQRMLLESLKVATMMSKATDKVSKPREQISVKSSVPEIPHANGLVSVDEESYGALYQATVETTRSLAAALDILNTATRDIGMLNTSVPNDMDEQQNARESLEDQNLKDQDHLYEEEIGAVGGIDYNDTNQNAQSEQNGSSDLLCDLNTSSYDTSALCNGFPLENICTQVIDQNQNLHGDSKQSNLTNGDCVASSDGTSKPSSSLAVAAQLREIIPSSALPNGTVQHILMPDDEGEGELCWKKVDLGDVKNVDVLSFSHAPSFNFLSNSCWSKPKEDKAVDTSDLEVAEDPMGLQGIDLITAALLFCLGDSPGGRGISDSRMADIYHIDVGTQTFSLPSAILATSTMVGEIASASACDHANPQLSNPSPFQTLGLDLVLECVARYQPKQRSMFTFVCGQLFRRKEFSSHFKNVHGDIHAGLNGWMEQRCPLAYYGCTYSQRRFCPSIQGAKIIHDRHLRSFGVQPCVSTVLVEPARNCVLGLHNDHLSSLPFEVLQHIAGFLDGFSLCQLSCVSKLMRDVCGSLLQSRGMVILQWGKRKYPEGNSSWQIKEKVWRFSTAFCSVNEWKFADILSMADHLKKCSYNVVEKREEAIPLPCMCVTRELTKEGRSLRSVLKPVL
Sequence of UniProt Q9NPA8 (Q9NPA8 whole entry, looked up): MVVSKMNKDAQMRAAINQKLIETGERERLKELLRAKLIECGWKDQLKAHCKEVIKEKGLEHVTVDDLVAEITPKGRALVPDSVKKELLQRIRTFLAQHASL
Sequence of UniProt Q15125 (Q15125 whole entry, looked up): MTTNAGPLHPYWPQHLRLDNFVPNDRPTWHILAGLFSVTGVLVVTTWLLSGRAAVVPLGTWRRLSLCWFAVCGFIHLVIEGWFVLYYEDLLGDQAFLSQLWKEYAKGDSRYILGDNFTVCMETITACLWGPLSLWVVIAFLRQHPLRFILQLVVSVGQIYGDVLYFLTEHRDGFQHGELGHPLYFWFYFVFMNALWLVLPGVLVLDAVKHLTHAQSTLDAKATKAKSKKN
Sequence of UniProt A6NHQ2 (A6NHQ2 whole entry, looked up): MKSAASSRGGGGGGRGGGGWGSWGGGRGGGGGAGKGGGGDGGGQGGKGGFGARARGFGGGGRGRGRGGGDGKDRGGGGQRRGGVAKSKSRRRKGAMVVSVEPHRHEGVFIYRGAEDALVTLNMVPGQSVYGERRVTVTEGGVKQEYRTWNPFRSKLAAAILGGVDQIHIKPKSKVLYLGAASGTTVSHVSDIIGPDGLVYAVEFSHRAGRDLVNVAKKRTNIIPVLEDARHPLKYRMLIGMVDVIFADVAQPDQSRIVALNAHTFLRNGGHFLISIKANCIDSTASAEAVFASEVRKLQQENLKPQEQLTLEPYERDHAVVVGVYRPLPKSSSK
Sequence of UniProt Q96G46 (Q96G46 whole entry, looked up): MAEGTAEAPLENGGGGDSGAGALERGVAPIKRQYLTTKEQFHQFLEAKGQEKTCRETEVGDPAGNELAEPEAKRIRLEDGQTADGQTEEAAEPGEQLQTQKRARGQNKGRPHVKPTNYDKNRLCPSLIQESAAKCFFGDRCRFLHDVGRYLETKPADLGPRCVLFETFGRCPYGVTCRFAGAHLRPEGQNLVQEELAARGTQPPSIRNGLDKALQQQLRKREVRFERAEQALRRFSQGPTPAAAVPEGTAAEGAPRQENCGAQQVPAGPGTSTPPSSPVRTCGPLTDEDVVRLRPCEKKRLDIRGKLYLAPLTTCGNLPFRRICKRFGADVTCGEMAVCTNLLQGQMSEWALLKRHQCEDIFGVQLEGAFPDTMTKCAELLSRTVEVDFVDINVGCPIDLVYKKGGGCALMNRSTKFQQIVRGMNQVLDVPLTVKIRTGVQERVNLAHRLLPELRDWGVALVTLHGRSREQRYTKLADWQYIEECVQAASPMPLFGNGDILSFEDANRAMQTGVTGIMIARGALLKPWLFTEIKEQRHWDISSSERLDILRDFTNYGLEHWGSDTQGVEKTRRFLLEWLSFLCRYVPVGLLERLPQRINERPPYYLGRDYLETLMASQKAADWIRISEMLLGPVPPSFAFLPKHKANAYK
Sequence of UniProt Q9NX74 (Q9NX74 whole entry, looked up): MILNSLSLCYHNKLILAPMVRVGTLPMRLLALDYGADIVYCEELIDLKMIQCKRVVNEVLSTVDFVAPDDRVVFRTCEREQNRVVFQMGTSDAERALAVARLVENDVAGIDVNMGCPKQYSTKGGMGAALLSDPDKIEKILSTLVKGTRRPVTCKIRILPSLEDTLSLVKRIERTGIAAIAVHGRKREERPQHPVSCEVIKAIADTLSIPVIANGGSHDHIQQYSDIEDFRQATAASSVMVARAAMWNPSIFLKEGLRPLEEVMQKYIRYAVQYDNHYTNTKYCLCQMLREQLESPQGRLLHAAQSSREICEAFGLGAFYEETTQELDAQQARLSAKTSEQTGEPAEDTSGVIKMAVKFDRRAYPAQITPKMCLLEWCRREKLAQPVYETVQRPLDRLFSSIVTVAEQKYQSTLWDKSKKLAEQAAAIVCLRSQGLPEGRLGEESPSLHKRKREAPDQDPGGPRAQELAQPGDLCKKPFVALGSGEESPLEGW
Sequence of UniProt P11474 (P11474 whole entry, looked up): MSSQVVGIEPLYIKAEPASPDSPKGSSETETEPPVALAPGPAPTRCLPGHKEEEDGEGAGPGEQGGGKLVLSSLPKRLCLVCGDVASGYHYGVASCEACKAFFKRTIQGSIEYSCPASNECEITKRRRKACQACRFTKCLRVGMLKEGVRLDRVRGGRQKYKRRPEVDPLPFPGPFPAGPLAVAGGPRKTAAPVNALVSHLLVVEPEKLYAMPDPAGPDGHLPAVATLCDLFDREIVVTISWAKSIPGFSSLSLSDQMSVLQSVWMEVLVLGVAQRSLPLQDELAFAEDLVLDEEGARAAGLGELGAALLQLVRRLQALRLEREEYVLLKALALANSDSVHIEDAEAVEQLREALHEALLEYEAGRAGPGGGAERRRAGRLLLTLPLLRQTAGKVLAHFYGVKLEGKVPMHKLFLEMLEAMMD
Sequence of UniProt Q9NVI1 (Q9NVI1 whole entry, looked up): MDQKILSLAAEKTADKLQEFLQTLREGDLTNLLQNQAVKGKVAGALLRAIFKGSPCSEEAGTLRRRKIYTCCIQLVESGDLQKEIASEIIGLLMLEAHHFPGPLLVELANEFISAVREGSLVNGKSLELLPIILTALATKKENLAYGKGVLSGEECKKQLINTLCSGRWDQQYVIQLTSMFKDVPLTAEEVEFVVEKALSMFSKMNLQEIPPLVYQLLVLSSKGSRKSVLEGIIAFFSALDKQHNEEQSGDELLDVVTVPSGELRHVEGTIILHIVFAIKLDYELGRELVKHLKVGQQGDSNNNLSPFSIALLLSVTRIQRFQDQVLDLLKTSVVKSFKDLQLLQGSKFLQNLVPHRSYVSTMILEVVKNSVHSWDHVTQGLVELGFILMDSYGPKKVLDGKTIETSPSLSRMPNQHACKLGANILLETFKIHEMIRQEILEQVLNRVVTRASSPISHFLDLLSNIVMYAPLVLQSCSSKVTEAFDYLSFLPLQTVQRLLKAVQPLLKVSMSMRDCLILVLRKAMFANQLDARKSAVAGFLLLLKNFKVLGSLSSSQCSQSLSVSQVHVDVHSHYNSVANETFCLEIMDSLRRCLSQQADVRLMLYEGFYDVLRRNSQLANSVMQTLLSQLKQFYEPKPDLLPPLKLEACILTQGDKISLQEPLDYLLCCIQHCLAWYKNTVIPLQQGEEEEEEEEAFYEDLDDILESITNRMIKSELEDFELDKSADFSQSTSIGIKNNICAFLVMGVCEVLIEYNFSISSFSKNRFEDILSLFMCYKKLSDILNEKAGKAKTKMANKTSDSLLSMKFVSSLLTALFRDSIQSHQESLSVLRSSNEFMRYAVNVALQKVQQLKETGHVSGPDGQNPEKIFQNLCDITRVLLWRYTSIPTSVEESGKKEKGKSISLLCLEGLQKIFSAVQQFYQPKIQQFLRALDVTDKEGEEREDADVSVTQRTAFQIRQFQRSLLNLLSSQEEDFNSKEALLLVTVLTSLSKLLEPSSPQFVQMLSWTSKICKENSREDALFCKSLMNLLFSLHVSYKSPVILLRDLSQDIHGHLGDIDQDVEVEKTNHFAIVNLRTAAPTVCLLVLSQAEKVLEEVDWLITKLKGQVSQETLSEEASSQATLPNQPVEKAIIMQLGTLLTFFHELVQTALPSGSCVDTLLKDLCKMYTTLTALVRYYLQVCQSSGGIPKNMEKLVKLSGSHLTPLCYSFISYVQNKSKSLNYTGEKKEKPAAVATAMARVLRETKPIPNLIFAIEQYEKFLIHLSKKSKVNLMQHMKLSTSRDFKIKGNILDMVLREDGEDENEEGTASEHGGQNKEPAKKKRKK
Sequence of UniProt Q9NYY8 (Q9NYY8 whole entry, looked up): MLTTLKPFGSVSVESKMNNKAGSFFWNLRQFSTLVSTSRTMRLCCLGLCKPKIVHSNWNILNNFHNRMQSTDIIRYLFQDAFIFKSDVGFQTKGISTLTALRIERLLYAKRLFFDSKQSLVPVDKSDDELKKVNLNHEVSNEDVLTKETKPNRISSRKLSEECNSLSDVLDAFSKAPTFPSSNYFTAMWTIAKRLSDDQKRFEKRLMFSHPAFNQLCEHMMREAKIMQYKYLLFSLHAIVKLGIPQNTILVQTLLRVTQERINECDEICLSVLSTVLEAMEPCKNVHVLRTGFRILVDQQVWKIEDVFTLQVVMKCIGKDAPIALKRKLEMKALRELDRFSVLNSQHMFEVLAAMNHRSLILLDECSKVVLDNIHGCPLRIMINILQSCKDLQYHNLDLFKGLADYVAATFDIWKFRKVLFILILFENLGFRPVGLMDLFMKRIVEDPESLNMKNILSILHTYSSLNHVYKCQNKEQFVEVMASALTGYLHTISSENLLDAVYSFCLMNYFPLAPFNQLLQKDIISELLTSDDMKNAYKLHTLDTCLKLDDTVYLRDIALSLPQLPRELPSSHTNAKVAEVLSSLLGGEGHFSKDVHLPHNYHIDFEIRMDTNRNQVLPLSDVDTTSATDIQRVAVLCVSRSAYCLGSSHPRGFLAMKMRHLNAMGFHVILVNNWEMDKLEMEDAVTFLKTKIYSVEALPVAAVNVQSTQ

log2 fold change, inactive:
FARSA (UniProt Q9Y285) 0.007
FECH isoform 2 (UniProt P22830) 0.485
EBP (UniProt Q15125) 0.087
EP300 (UniProt Q09472) -0.026
EP400 isoform 5 (UniProt Q96L91) 0.037
ESRRA (UniProt P11474) 0.033
DUS2 (UniProt Q9NX74) 0.013
GCLM (UniProt P48507) 0.003
GGT7 (UniProt Q9UJ14) 0.008
EMP3 (UniProt P54852) 0.067
FANCI (UniProt Q9NVI1) 0.014
FAM118B (UniProt Q9BPY3) -0.002
GFPT1 (UniProt Q06210) 0.011
FKBP1A (UniProt P62942) 0.06
EDARADD (UniProt Q8WWZ3) 0.019
FIBP (UniProt O43427) 0.05
EHD2 (UniProt Q9NZN4) 0.055
FADS1, A0A0A0MR51 0.158
GALNT2 (UniProt Q10471) -0.004
FASTKD5 (UniProt Q7L8L6) 0.03
FBLL1 (UniProt A6NHQ2) -0.036
DTWD1 (UniProt Q8N5C7) 0.011
GGA2 (UniProt Q9UJY4) 0.003
FYB1 isoform 3 (UniProt O15117) 0.013
DYRK1A (UniProt Q13627) 0.113
DUS3L (UniProt Q96G46) -0.012
ERI1 (UniProt Q8IV48) 0.026
FBXO9 (UniProt Q9UK97) -0.015
ERBIN isoform 8 (UniProt Q96RT1) 0.025
ENY2 (UniProt Q9NPA8) 0.016
EEF1AKNMT (UniProt Q8N6R0) 0.051
EEF1A1, A0A087WVQ9 0.042
ETHE1 (UniProt O95571) -0.014
FBXO22 (UniProt Q8NEZ5) -0.074
FASTKD2 (UniProt Q9NYY8) 0.016
FBXO30 (UniProt Q8TB52) 0.03
